# Results filed as inconclusive are left out. The source made the active and inactive calls. The call rests on the fitted dose curve; in most records, active means well fitted curve in the direction sought with a large enough effect in the repeat runs; inconclusive means weak or mixed curves; inactive means no such curve, though single readings can be large; an effect the other way counts as inactive or inconclusive.
# Biological target: Cytochrome P450 2D6 (Homo sapiens) (UniProt P10635)
# Test: Cytochrome P450 family 2 subfamily D member 6 (CYP2D6) small molecule antagonists: luciferase biochemical (cell-free) qHTS assay (AID 1645840); further: nearly all actives have a fitted effect of over 55% in size; on activity change, negative = inhibition: on the % scale 0 is the no-effect control and ±100 the full control effect
# Details: P450-Glo CYP2D6 enzyme, luciferin luminescence, 1 h; series mostly up to 57.4 µM; activity change, negative = inhibition: at the top concentration
# In short: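 P450-Glo CYP2D6 system: proluciferin substrate converted by enzyme to luciferin, read by luminescence proportional to activity. Enzyme-substrate mix with compound 10 min at room temperature, then NADPH regeneration 1 h before detection reagent.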
# Potency means the concentration at half of the fitted maximal effect.
# Cytochrome P450 2D6 (Homo sapiens), sequence (P10635 whole entry, looked up): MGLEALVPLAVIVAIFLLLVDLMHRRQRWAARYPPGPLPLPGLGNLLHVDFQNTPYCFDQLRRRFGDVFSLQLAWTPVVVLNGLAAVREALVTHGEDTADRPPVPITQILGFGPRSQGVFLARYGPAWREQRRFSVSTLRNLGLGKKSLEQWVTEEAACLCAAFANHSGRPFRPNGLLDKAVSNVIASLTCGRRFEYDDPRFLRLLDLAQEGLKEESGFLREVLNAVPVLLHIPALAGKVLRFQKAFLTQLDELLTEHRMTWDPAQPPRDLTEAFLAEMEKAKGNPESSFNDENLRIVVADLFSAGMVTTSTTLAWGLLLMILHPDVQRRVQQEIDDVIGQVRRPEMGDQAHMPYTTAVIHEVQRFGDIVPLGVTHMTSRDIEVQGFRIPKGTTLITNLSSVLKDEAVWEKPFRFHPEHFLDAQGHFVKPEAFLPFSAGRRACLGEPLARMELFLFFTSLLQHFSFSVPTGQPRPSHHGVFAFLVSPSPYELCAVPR
Compound,"activity change, negative = inhibition",Potency
CC(C)[C@H]1CC[C@H](C)C[C@H]1O,-1.4% (inactive),
CCCCCCCCC=CCCCCCCCC(=O)NCCOC(=O)CC(C(=O)O)S(=O)(=O)O (centres undefined),,13.5 µM (active)
Cc1cc2c(F)c(Oc3ncnn4cc(OC[C@@H](C)OC(=O)[C@H](C)N)c(C)c34)ccc2[nH]1,,10.7 µM (active)
CCn1c(N)c(C(=O)NC)c(=O)c2ccc(C#C[C@@](C)(O)COC)nc21,12.7% (inactive),
CN[C@@H]1[C@@H](O)[C@@H](O[C@@H]2[C@@H](O)[C@H](O[C@H]3O[C@H]([C@@H](C)NC)CC[C@H]3N)[C@@H](N)C[C@H]2N)OC[C@]1(C)O,3.63% (inactive),
CCC=CCC=CCC=CCCCCCCCC(=O)O,-25% (inactive),
Cc1ccnc(NC(c2cc(C)ccc2O)c2ccc3cccnc3c2O)c1 (centres undefined),-21.7% (inactive),
O=C(O)[C@@H]1CCCN1,20.5% (inactive),
COc1ccc(CCNC(=O)Cn2nc(C)c3c(C)n(-c4ccc(C)cc4)nc3c2=O)c(OC)c1,,8.49 µM (active)
C=CC1=C(C(=O)O)N2C(=O)[C@@H](NC(=O)/C(=N\OCC(=O)O)c3csc(N)n3)[C@H]2SC1,2.72% (inactive),
CCC(/C=C/[C@@H](C)[C@H]1CCC2C3CC=C4C[C@@H](O)CC[C@]4(C)C3CC[C@@]21C)C(C)C (some centres undefined),-4.61% (inactive),
Cc1ccc(/C=C2\C(=O)C3(C)CCC2C3(C)C)cc1 (centres undefined),-8.43% (inactive),
NCCNc1ccc(NCCN)c2c1C(=O)c1ccncc1C2=O,,2.68 µM (active)
C#C[C@]1(O)CC[C@@H]2[C@@H]3CCC4=CCCC[C@@H]4[C@H]3C(=C)C[C@@]21CC,-8.66% (inactive),
Cc1cc(Cl)ccc1NC(=O)Cn1nc(C)c2c(C)n(-c3ccccc3)nc2c1=O,7.51% (inactive),

# Biological target: Cytochrome P450 3A4 (Homo sapiens) (UniProt P08684)
# Test: Cytochrome P450 family 3 subfamily A member 4 (CYP3A4) small molecule antagonists: luciferase qHTS assay (AID 1645841); further: nearly all actives have a fitted effect of over 45% in size
# Details: P450-Glo CYP3A4 enzyme assay, luciferin luminescence; series mostly up to 57.4 µM; activity change, negative = inhibition: at the top concentration
# In short: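 Luminescent CYP3A4 activity readout: compounds plus enzyme-substrate mix 10 min at room temperature, reaction started with NADPH regenerating system for 1 h, stopped with detection reagent, read after 20 min. Ketoconazole served as control.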
# Cytochrome P450 3A4 (Homo sapiens), sequence (P08684 whole entry, looked up): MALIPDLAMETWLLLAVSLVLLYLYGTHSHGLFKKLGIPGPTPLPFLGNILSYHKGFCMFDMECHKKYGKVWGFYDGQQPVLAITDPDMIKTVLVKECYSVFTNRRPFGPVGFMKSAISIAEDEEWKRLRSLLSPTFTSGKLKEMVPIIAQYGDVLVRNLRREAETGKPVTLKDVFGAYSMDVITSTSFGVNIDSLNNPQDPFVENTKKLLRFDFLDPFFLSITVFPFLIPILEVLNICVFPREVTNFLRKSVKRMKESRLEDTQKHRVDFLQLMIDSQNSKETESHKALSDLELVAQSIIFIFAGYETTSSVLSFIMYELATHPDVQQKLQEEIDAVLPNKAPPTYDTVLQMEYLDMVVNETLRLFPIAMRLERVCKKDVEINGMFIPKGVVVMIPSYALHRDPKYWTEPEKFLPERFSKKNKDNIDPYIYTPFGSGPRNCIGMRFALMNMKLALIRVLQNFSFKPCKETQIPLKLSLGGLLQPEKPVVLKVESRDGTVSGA
Compound,"activity change, negative = inhibition",Potency
Cc1nc2c(-c3ccccc3)c(C)[nH]n2c(=O)c1Cc1ccc(Br)cc1,-6.3% (inactive),
C[S+](=O)([O-])Nc1ccc(-c2ccc3nc(-c4cccc(OC(F)(F)F)c4)[nH]c3c2)cc1,-26.2% (inactive),
Oc1ccc(C2(c3ccccc3F)CCC(F)(F)CC2)cc1,,12 µM (active)

# Biological target: Cytochrome P450 2C9 (Homo sapiens) (UniProt P11712)
# Test: Cytochrome P450 family 2 subfamily C member 9 (CYP2C9) small molecule antagonists: luciferase biochemical (cell-free) qHTS assay (AID 1645842); further: nearly all actives have a fitted effect of over 55% in size; on activity change, negative = inhibition: on the % scale 0 is the no-effect control and ±100 the full control effect
# Details: P450-Glo CYP2C9 enzyme assay, luciferin luminescence; series mostly up to 57.4 µM; activity change, negative = inhibition: at the top concentration
# In short: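 P450-Glo CYP2C9 system: proluciferin substrate with enzyme in mix containing 0.4% BSA, 10 min at room temperature, then NADPH regeneration solution added and incubated 1 h at 37C. Detection reagent stopped reaction; luminescence read after 20 min as RLU.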
# Cytochrome P450 2C9 (Homo sapiens), sequence (P11712 whole entry, looked up): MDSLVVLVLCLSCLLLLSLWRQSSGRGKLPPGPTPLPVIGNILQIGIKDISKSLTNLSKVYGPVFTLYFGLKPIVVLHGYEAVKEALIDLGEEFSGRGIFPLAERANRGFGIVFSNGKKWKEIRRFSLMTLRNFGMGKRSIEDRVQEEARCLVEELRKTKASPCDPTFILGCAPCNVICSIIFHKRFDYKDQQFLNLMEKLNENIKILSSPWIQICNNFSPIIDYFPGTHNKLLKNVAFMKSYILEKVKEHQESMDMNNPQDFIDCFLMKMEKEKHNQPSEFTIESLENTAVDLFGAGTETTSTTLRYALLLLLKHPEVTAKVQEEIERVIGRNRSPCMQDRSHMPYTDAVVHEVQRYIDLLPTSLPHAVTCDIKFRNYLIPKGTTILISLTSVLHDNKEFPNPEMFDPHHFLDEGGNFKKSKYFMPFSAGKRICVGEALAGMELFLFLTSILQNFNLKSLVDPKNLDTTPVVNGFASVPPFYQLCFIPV
Compound,Potency,"activity change, negative = inhibition"
CCc1ccc(CNC(=O)C2CCCN(c3nnc(C)c4c(C)n(-c5ccc(OC)cc5)nc34)C2)cc1 (centres undefined),1.69 µM (active),
COc1ccc(NC(=O)CSc2nnc(NC(=O)NC3CCCCC3)s2)cc1OC,21.3 µM (active),
O=C(CSc1nc2ccsc2c(=O)n1Cc1ccccc1F)NCc1ccccc1Cl,1.51 µM (active),
COC(=O)Cc1cccc(NC(=O)C2=C(C)NC(Nc3nc4ccccc4o3)=NC2c2ccccc2Cl)c1 (centres undefined),9.52 µM (active),
Cc1ccc2ccc(C(Nc3ccccn3)c3ccccc3)c(O)c2n1 (centres undefined),2.68 µM (active),
CC1(C#N)CCN(c2c(C(=O)N3CCC(S(C)(=O)=O)CC3)cnc3cc(F)c(F)cc23)CC1,,-27.1% (inactive)
COc1ccc(C(C)=O)cc1CSc1nc(NCc2ccccc2)c2ccccc2n1,2.13 µM (active),
CCOc1ccc(CCNC(=O)C2CCCN(c3nnc(C)c4c(C)n(-c5ccccc5)nc34)C2)cc1 (centres undefined),3.01 µM (active),
Cc1cc2c(F)c(Oc3ncnn4cc(OC[C@@H](C)OC(=O)[C@H](C)N)c(C)c34)ccc2[nH]1,2.39 µM (active),
Cc1cccc2nc(-c3ccccn3)c(Nc3ccccc3)n12,1.2 µM (active),
CCOc1ccc(S(=O)(=O)NCc2ccc3c(c2)CCN3C(=O)c2ccc(C)cc2)cc1,0.301 µM (active),
CN(C)[S+](=O)([O-])c1ccc([S+](=O)([O-])N(Cc2cccs2)Cc2ccccc2Cl)cc1,3.79 µM (active),
CCn1cc2nc(SCC(=O)Nc3ccc(OC)c(OC)c3)n(Cc3ccc(Cl)cc3)c(=O)c2n1,3.79 µM (active),
CC(C)(C)NC(=O)[C@@H]1C[C@@H]2CCCC[C@@H]2CN1CC(O)[C@H](Cc1ccccc1)NC(=O)[C@@H](CC(N)=O)NC(=O)c1ccc2ccccc2n1 (some centres undefined),12 µM (active),
Cc1cccc(N2CCN(C(=O)CCC(=O)NNc3nc4ccccc4c4nc(C)nn34)CC2C)c1 (centres undefined),9.52 µM (active),
Cc1ccnc(NC(c2cc(C)ccc2O)c2ccc3cccnc3c2O)c1 (centres undefined),23.9 µM (active),
Cc1cc(C)c(Cn2c3ccccc3c3cnn(CC(=O)NCc4ccccn4)c(=O)c32)c(C)c1,10.7 µM (active),
COc1ccccc1NC(=O)CSc1oc(-c2cccs2)nc1S(=O)(=O)c1ccc(Br)cc1,0.425 µM (active),
CCNC(=O)N1CCN(C(=O)c2cnc3cc(OC)ccc3c2N2CCC(C)(C#N)CC2)CC1,2.39 µM (active),
O=C(O)[C@@H]1CCCN1,,7.7% (inactive)
C=CC1=C(C(=O)O)N2C(=O)[C@@H](NC(=O)/C(=N\OCC(=O)O)c3csc(N)n3)[C@H]2SC1,,-18.7% (inactive)
COc1cccc(-c2cc(F)ccc2[C@H]2Cc3nc(N)nc(C)c3C(=O)N2)n1,6.74 µM (active),
COc1cccc(CNC(=O)C2CCCN(c3nn4cc(-c5ccc(C)cc5)nc4s3)C2)c1 (centres undefined),2.39 µM (active),
Cc1cccc(Cc2c(C)nc3c(-c4ccccc4)c(C)[nH]n3c2=O)c1,,-11.2% (inactive)
Cn1c(=O)c2c(nc(OC3CCN(C(=O)C4CC4)CC3)n2CCC(C)(C)C)n(C)c1=O,12 µM (active),
COc1ccccc1NC(=O)Cc1c(C(=O)O)[nH]c2ccc(Cl)cc12,,20.5% (inactive)

# From PubChem BioAssay (NCATS)
